Laboratory results published in PubChem BioAssay AID504652 (National Center for Advancing Translational Sciences (NCATS), 2011).
In all, about 360,000 compounds went through this assay and about 11,000 (3.1%) were called active. This is one part of a sample in which actives are shown more often than they occur. A number with no mark means an inactive call. Rule as the data show it: active = activity change below about -30%; inactive = the rest.
% is scaled to controls: 0 for no effect and ±100 for the full control effect.

These compounds were tested against D(1A) dopamine receptor (Homo sapiens) (UniProt P21728) (assay: Antagonist of Human D 1 Dopamine Receptor: qHTS). Conditions: HEK293 TREx D1 cells, calcium flux, dopamine EC80; at 10 µM; hits give low values.
Sequence of D(1A) dopamine receptor (Homo sapiens) (P21728 whole entry, looked up): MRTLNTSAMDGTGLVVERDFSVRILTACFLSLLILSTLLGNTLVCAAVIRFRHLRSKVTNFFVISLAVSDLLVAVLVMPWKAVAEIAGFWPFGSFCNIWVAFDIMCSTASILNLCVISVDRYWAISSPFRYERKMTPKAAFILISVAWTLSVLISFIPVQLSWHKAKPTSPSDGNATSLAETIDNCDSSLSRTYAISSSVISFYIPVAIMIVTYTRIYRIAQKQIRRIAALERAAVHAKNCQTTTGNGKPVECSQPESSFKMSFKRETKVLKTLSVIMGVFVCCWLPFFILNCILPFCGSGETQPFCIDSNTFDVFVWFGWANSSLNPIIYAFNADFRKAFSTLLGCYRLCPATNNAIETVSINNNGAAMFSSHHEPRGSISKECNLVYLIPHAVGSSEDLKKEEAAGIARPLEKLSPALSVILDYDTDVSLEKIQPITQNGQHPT
In short: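 Inducible Hek293 Trex D1 cells (tetracycline, overnight, 30 C). Calcium dye 30–90 min RT. Antagonist mode: EC80 dopamine added after 180 s compound read.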
For `COc1ccc(NC(=O)CCN2CCN(CCO)CC2)cc1`, the activity change, negative = inhibition was -14%. With `CCc1cccc(NC(=O)c2cc(-c3ccccc3)n[nH]2)c1` the activity change, negative = inhibition was -7.87%. `CCOC(=O)c1ccc(CSc2nnc3cc(C)c4ccccc4n23)cc1` showed an activity change, negative = inhibition of 11.8%. With `CCCCC(=O)Nc1nc(C)c(-c2csc(Nc3ccc(Cl)cc3)n2)s1` the activity change, negative = inhibition was 103%. For `COc1ccc(C2NC(=O)N(C)C3=C2C(=O)N(c2ccc(C(=O)O)cc2)C3)cc1` (stereo unspecified), the activity change, negative = inhibition was -10.6%. `COc1ccc(-c2cnc(SCCNC(=O)c3ccc4c(c3)OCO4)[nH]2)cc1` was tested, and the activity change, negative = inhibition was 1.65%. `CCn1cc(C(=O)NCCO)c(=O)c2cc(F)c(N3CCN(C)CC3)cc21` gave an activity change, negative = inhibition of -5.03%. `O=C(COc1ccccc1)NCc1ccc2c(c1)CCN2C(=O)c1ccc(F)cc1` was tested, and the activity change, negative = inhibition was -7.02%. With `Cc1cc(NS(=O)(=O)c2ccccc2)no1` the activity change, negative = inhibition was -52.3% (active). In the case of `COc1ccc(-c2nc3ccc(C(=O)NCc4ccc(C)cc4)cc3nc2-c2ccc(OC)cc2)cc1`, the activity change, negative = inhibition is reported as -1.2%. Compound `COc1ccc(N2CCN(C3=NS(=O)(=O)C(c4cccc(Br)c4)=C3C)CC2)cc1` has an activity change, negative = inhibition of -8.66%. For `CCCS(=O)(=O)N1CCCC(C(=O)NCCN2CCCCC2C)C1` (stereo unspecified), the activity change, negative = inhibition was -41.8% (active). Work on `COCCCNC(=O)c1ccc(NC(=O)c2nsc3ccccc23)cc1` yielded an activity change, negative = inhibition of -4.68%. `Cc1ccc(S(=O)(=O)N2CC(=O)Nc3ccccc32)cc1C` showed an activity change, negative = inhibition of 7.51%. For `Cc1cccc(N2CCN(C(=O)c3ccc(Nc4nc5ccccc5n5nnnc45)cc3)CC2)c1C`, the activity change, negative = inhibition was -6.91%. `O=S(=O)(NCC1CN(S(=O)(=O)c2ccc3c(c2)OCCO3)C1)c1c(F)cccc1F` was tested, and the activity change, negative = inhibition was 2.66%. `CCc1cc(C(=O)Nc2nnc(C3CC3)s2)sc1C` showed an activity change, negative = inhibition of 5.22%. `Cc1ccc2nsnc2c1NC(=O)c1ccccc1[N+](=O)[O-]` was tested, and the activity change, negative = inhibition was 7.5%. For `Cc1ccccc1OCCSc1nc2ccc(NC(=O)c3ccco3)cc2s1`, the activity change, negative = inhibition was -30%. Work on `O=C(c1ccc(Cl)cc1)n1nc(-c2cccnc2)nc1NCc1ccc(F)cc1` yielded an activity change, negative = inhibition of -16.2%. `CCC(C(=O)Nc1ccc(C(C)C)cc1)c1ccccc1` (stereo unspecified) was tested, and the activity change, negative = inhibition was -50.8% (active). `O=C(COc1ccc(Cl)cc1)N(Cc1ccco1)Cc1ccco1` gave an activity change, negative = inhibition of -16.4%. `O=C(Nc1ccc(O)c(-c2nc3ccccc3o2)c1)c1ccc(-c2cccc(Cl)c2)o1` gave an activity change, negative = inhibition of 8.95%. Work on `Cc1ccc(CSc2nc3[nH]ncc3c(=O)[nH]2)cc1` yielded an activity change, negative = inhibition of -7.82%. `CCc1ccccc1NC(=O)Cn1c(=O)n(CC2CCC(C(=O)NCCc3ccccc3)CC2)c(=O)c2ccccc21` (stereo unspecified) was tested, and the activity change, negative = inhibition was 9.85%. In the case of `COC(=O)c1ccc(/C=N/OCC(=O)Nc2cc(F)ccc2F)cc1`, the activity change, negative = inhibition is reported as -33% (active). `COc1ccccc1CN(C)C(=O)c1cc2ccccc2o1` was tested, and the activity change, negative = inhibition was -35.2% (active). `O=C(Nc1ccc(F)cc1F)c1ccc2c(=O)n3c(nc2c1)CCCCC3` showed an activity change, negative = inhibition of 0.28%. In the case of `Cc1ccc2nc(N(CCN(C)C)C(=O)C3=COCCO3)sc2c1`, the activity change, negative = inhibition is reported as -34.5% (active). `CCOC(=O)c1c(C)c(C(=O)NCCc2ccc(S(N)(=O)=O)cc2)c(C)n1CC` was tested, and the activity change, negative = inhibition was -3.79%. With `Cc1nc(SCC(=O)N2CCN(c3ccccc3)CC2)[nH]c(=O)c1C` the activity change, negative = inhibition was -2.36%. Compound `Cc1ccc(OC(=O)CSc2nnc(-c3cccs3)o2)cc1` has an activity change, negative = inhibition of -6.25%. Work on `Cc1oc2ccc(O)c(CN3CCC(C)CC3)c2c1C(=O)Nc1ccccc1` yielded an activity change, negative = inhibition of 7.02%. With `Cc1nn(C(C)C(=O)Nc2ccc(C(C)C)cc2)c(=O)c2c1sc1ccccc12` (stereo unspecified) the activity change, negative = inhibition was -14.9%. Work on `O=C(CSc1ncc(CO)n1Cc1ccc(Cl)cc1)NCc1ccc(F)cc1` yielded an activity change, negative = inhibition of -8.7%. With `CCOc1ccccc1OCCCNCc1ccccc1` the activity change, negative = inhibition was -23.9%. `CC(C)CC(=O)NCC(c1ccc2c(c1)OCO2)N1CCN(c2ccc(F)cc2)CC1` (stereo unspecified) showed an activity change, negative = inhibition of 19.3%. `CCn1cc2nc(SCc3cccc(F)c3)n(CCc3ccccc3)c(=O)c2n1` showed an activity change, negative = inhibition of 11.7%. `O=C(Nc1ccc2c(c1)OCO2)c1cc(-c2cccc(Cl)c2)on1` showed an activity change, negative = inhibition of -3.15%. `COc1ccc(-c2nn(CC(=O)NC3CCCC3)c3c2cnc2ccc(F)cc23)cc1` showed an activity change, negative = inhibition of -17.2%. Compound `S=C(NCCc1ccccc1)NCC1CCCO1` (stereo unspecified) has an activity change, negative = inhibition of 5.26%. Work on `O=C(CSc1ccccc1)Nc1cccc(S(=O)(=O)N2CCOCC2)c1` yielded an activity change, negative = inhibition of -24.4%. `COc1cccc(N2CCN(C(=O)CCCCCn3c(=O)[nH]c4ccccc4c3=O)CC2)c1` was tested, and the activity change, negative = inhibition was -11.8%. `OCc1ccc(OCCCOc2cccc3cccnc23)cc1` was tested, and the activity change, negative = inhibition was -4.17%. For `Cc1ccc2cccc(OCCCOc3ccccc3CO)c2n1`, the activity change, negative = inhibition was -71.7% (active). Compound `Cc1ccccc1CN1CCC(CNC(=O)c2cc3ccc4cccnc4c3[nH]2)CC1` has an activity change, negative = inhibition of -3.23%. `CC(=O)Cn1cnc2c(cnn2-c2ccccc2)c1=O` was tested, and the activity change, negative = inhibition was -39.3% (active). `COCCNS(=O)(=O)c1cc(-c2nn3c(C)nnc3c3ccccc23)ccc1C` gave an activity change, negative = inhibition of -4.16%. With `CN1CCOc2cc(S(=O)(=O)N3CCN(S(=O)(=O)c4c(F)cccc4F)CC3)cnc21` the activity change, negative = inhibition was 1.83%. In the case of `COc1cccc(CN(C)CC2CCCN(CCc3ccc(Cl)cc3)C2)c1OC` (stereo unspecified), the activity change, negative = inhibition is reported as -79.9% (active). `Cn1c(=O)c2c(SCC(=O)N3CCc4ccccc43)nc(-c3ccc(Cl)cc3)nc2n(C)c1=O` showed an activity change, negative = inhibition of -4.79%. With `COc1cc(C(CCN2CCN(c3ccccc3)CC2)c2c(OC)cc(OC)c3ccc(=O)oc23)cc(OC)c1OC` (stereo unspecified) the activity change, negative = inhibition was -74% (active). For `O=C(Nc1ccccc1Cc1ccccc1)c1ccc2c(c1)SC1=NS(=O)(=O)CCN12`, the activity change, negative = inhibition was -30.1% (active). With `CN(C)S(=O)(=O)N1CCC(Oc2cccc(C(=O)NCCCC3CCCC3)c2)CC1` the activity change, negative = inhibition was -36.8% (active). For `COc1ccc(NS(=O)(=O)c2ccc(N3CCN(CCO)CC3)c([N+](=O)[O-])c2)cc1`, the activity change, negative = inhibition was -20.8%. Compound `COCCNC(=O)c1cc(-c2cccc(Cl)c2)on1` has an activity change, negative = inhibition of -5.13%. In the case of `COCCCNC(=S)N1CCN(c2nc(-c3cccc(OC)c3)cs2)CC1`, the activity change, negative = inhibition is reported as -31% (active). Compound `Cc1nc2ccc(S(=O)(=O)NC(C(=O)NCc3ccccc3Cl)C(C)C)cc2s1` (stereo unspecified) has an activity change, negative = inhibition of 18.5%. In the case of `COc1ccc(S(=O)(=O)N2CCN(C)CC2)c(C)c1`, the activity change, negative = inhibition is reported as -0.84%. `COc1ccc(Cc2nc3ccc(C(=O)NCc4ccccc4Cl)cc3o2)cc1` was tested, and the activity change, negative = inhibition was -19.1%. `COc1ccc(CNC(=O)Cn2nnc(-c3ccc(S(C)(=O)=O)cc3)n2)cc1` showed an activity change, negative = inhibition of 15.1%. With `CCOC(=O)N/N=C/c1cn(Cc2ccccc2Cl)c2ccccc12` the activity change, negative = inhibition was -33.9% (active). `COc1ccc(C2C(C#N)=C(/N=C/N3CCOCC3)OC3=C2C(=O)CC(C)(C)C3)cc1OC` (stereo unspecified) was tested, and the activity change, negative = inhibition was 4.71%. Compound `COc1ccc(Nc2ncc3c(n2)CCN(C(=O)OC(C)(C)C)C3)cc1` has an activity change, negative = inhibition of -16.1%. Work on `CCc1ccccc1NC(=O)N1CCC2(CC1)Oc1ccccc1C(=O)N2Cc1ccccc1F` yielded an activity change, negative = inhibition of -12.2%. Work on `O=C(Oc1ccc(C(=S)N2CCOCC2)cc1)c1ccc(F)cc1` yielded an activity change, negative = inhibition of -12.9%. With `COc1ccc(-c2ccc(CNCCCN3CCOCC3)o2)cc1Cl` the activity change, negative = inhibition was -8.26%. Work on `Cc1ccc(CNC(=O)c2cc(-c3ccccc3C)n(CC3CC(c4cccc([N+](=O)[O-])c4)=NO3)n2)cc1` (stereo unspecified) yielded an activity change, negative = inhibition of -15.8%. Work on `Cc1cccc2c1cnn2C(=O)CCC(=O)NC1CCCCC1` yielded an activity change, negative = inhibition of 11.5%. `COc1ccc2c(Sc3ccc(C)cc3)c(C(=O)NC(C)c3ccccc3)[nH]c2c1` (stereo unspecified) gave an activity change, negative = inhibition of -2.66%. With `COc1ccc(S(=O)(=O)n2cnc3ccccc32)c(C)c1` the activity change, negative = inhibition was -34% (active). Work on `CCC(=O)N1CCN(c2ccccc2NC(=O)COc2cccc(C)c2C)CC1` yielded an activity change, negative = inhibition of 3.4%. Compound `COCCCNC(=S)N1CCCC(c2nc3cc(C)c(C)cc3[nH]2)C1` (stereo unspecified) has an activity change, negative = inhibition of -12%. Compound `Cc1cc2ccccc2n1CCNC(=O)c1ccc(F)cc1` has an activity change, negative = inhibition of -21.6%. `Cc1ccccc1C(=O)Nc1nnc(S(=O)(=O)N(C)c2ccc(Cl)cc2)s1` showed an activity change, negative = inhibition of -3.48%. With `COc1ccc(NC(=O)c2ccc3nc(CCc4ccccc4)oc3c2)c(OC)c1` the activity change, negative = inhibition was 0.958%. Work on `CC(C)(C)NC(=O)NC(=O)COC(=O)Cc1c(F)cccc1Cl` yielded an activity change, negative = inhibition of -21%. For `O=C1CCCc2cc(S(=O)(=O)N3CCCC(C(=O)NCc4ccccc4)C3)ccc2N1` (stereo unspecified), the activity change, negative = inhibition was -3.91%. `COc1ccc(-c2cn3c(n2)sc2cc(C(=O)Nc4ccccc4F)ccc23)cc1` was tested, and the activity change, negative = inhibition was -2.21%. In the case of `O=S(=O)(Nc1cccc2cccnc12)c1cccc2cccnc12`, the activity change, negative = inhibition is reported as -7.95%. `CCOC(=O)[C@@H]1[C@H]2COc3cc(OC)ccc3[C@H]2N2C(=O)N(c3ccc(F)cc3)C(=O)[C@]12C` gave an activity change, negative = inhibition of -0.628%. For `O=C1OC(OC(=O)c2ccccc2Br)C(N2CCOCC2)=C1Cl` (stereo unspecified), the activity change, negative = inhibition was 6.42%. In the case of `CN(C)CCCNC(=S)N1CCN(c2nc(-c3ccccc3)cs2)CC1`, the activity change, negative = inhibition is reported as -48% (active). `Cc1ccc2nc(SCC(=O)NC3CCCC3)[nH]c2c1` gave an activity change, negative = inhibition of 1.64%. With `COc1ccc(S(=O)(=O)N2CCCCC2)cc1Br` the activity change, negative = inhibition was -47.9% (active). In the case of `CNC(=O)c1sc(Nc2ccc(OCc3ccccc3)cc2)nc1C`, the activity change, negative = inhibition is reported as -6.26%.
